Consider 40 compounds from PubChem BioAssay (NCATS).

Molecules are shown by their SMILES. The list shows a part of the results. Results filed as inconclusive are left out. Values without a mark were called inactive. Calls of active or inactive are those of the source. Calls come from the whole dose curve; as a rule, active = well fitted inhibition curve with a large enough effect; inconclusive = small, poorly fitted or top-dose-only effect, or effect the other way; inactive = no such curve, though single readings can be large or run the other way.
% is set by controls: 0 for no effect and ±100 for the full control effect; potency is the fitted concentration of half-maximal effect.

The assay can be described thus: qHTS Assay for Inhibitors of Fructose-1,6-bisphosphate Aldolase from Giardia Lamblia: Giardia lamblia growth inhibition (AID 2785).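 Note: trophozoites exposed to compound for 48 h at 37 °C; nearly all actives have a fitted effect of over 70% in size.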 The settings on record: Giardia lamblia trophozoite growth inhibition; series mostly up to 57.5 µM; activity change, negative = inhibition: at the top concentration. The source says: NIH Chemical Genomics Center [NCGC]
NIH Molecular Libraries Probe Production centers Network [MLPCN]
Assay Provider: Osnat Herzberg, University of Maryland
The objective of this project is to obtain compounds that inhibit Giardia lamblia growth. G. lamblia is a human pathogen which afflicts impoverished nations; it is the most common cause of outbreaks of diarrhea in the United States. During the course of our study of potential drug targets in Giardia, we have identified the Class II (Zn2+ functions in electrophilic catalysis) fructose-1,6-bisphosphate aldolase (FBPA) as an excellent candidate for drug targeting. FBPA is a key glycolytic pathway enzyme, essential for G. lamblia survival. The human FBPA belongs to the Class I aldolases, which have a different substrate binding site structure and a radically different catalytic mechanism (employing a lysine-Schiff base intermediate). Therefore, affinity-based or mechanism-based inhibitors of the Giardia FBPA are expected not to interfere with the catalytic function of the human FBPA.
A glyceraldehyde-3-phosphate dehydrogenase/triose phosphate isomerase/NAD/arsenate coupled assay was adapted to the 1536-well HTP format for use in the primary screen. This was done by coupling it to a diaphorase/resazurin/resorufin reaction that can be monitored by fluorescence (excitation, 544 nm; emission, 590 nm). Compounds identified in this screen will be further evaluated by coupling the glycerol-3-phosphate/triose phosphate isomerase/NADH assay to a phenazine methosulfate/tetranitroblue tetrazolium color reaction. False positives due to the dehydrogenases and diaphorase inhibition will be eliminated, and selectivity assay will triage inhibitors of mammalian triose phosphate isomerase and the Class I FBPA. G. lamblia FBPA inhibitors identified by the in vitro analyses will be examined for growth inhibition of Giardia trophozoites, and for cytotoxicity in human cells.
This assay addresses whether hits in the primary screen can inhibit growth of giardia lamblia trophozoites.
Trophozoites of the G. lamblia isolate WB (33) were grown at pH 7.0 in modified TYI-S-33 medium. Detachment of trophozoites for preparation of inocula was achieved by chilling the cultures on ice for 20 min.
2uL/well media was dispensed per well into 1536-well white solid-bottom plates using a Multidrop Combi dispenser (Thermo Scientific). Subsequently, 23 nL/well compound solutions or DMSO controls were dispensed to the assay plates containing media via a pintool workstation (Kalypsys, San Diego) to avoid the potential contamination to the compound source plates. Unless otherwise noted, Giardia trophozoids suspended in media were dispensed as 100 cells/well in 4uL volumes. The plates were covered with plastic low-evaporation lids, individually sealed in Type A Bio-Bags and incubated at 37C for 48 hours. Following incubation, 4uL/well of ATPlite reagent was dispensed with a Multidrop Combi dispenser. The assay plates were briefly centrifuged at 1000 RPM and luminescence signal was detected on a ViewLux plate reader (PerkinElmer) after 20 min incubation at room temperature.
Keywords: Fructose-bisphosphate aldolase, FBPA , Giardia lamblia , Giardia, HTS, Inhibitors
For `COc1ccc(N=Nc2c(-c3ccc(OC)cc3)[nH]oc2=O)cc1`, the “activity change, negative = inhibition” value was -15.5%.

`Cc1nnc(N/N=C/c2ccccn2)[nH]c1=O`: the Potency was 25.1 µM (active).

With `Cc1ccc(OCCCCc2c(C)n[nH]c2C)cc1`, the activity change, negative = inhibition is 7.15% [at 10.4 µM].

In the case of `O=C(Nc1ccccc1Cl)O/N=C(/c1ccccc1)c1ccccn1`, the Potency is 22.4 µM (active).

As to `O=c1nc(N/N=C/c2ccco2)cn[nH]1`, the “activity change, negative = inhibition” value is -5.51%.

Regarding `CN1C(=O)/C(=C\c2ccc(-c3ccccc3)o2)SC1=S`, the “activity change, negative = inhibition” value is -13.3% [at 38.3 µM].

For the compound `Cc1cccc(C)c1OCCN1CCOCC1`, the activity change, negative = inhibition was 14.9% [at 10.4 µM].

For `O=S(=O)(c1ccc(NC(=S)NN=C(C2CC2)C2CC2)cc1)N1CCOCC1`, the activity change, negative = inhibition was -9.73% [at 10.4 µM].

As to `CCN(CC(=O)NC(=O)NCc1ccccc1)Cc1nc2ccccc2c(=O)[nH]1`, the “activity change, negative = inhibition” value is -29.8%.

Consider `COc1ccccc1CN1CCN(Cc2cc(OC)c(OC)cc2OC)CC1`, for which the “activity change, negative = inhibition” value is 59.3%.

With `CN1CCCc2cc(C#N)c(=O)[nH]c21`, the “activity change, negative = inhibition” value was 27.9%.

In the case of `O=C1CCCN1CCCNC(=S)Nc1ccc(F)c(Cl)c1`, the “activity change, negative = inhibition” value was -14.2%.

For the compound `C=CCc1cc(C)ccc1OCCCn1ccnc1`, the activity change, negative = inhibition was 5.83% [at 10.4 µM].

As for `Cc1nc(N2CCOCC2)sc1C(=O)NN`, the “activity change, negative = inhibition” value was 13.6%.

With `CC(C)(c1ccccc1)c1ccc(OCCN2CCCC2)cc1`, the “activity change, negative = inhibition” value was -13.4%.

For `Cc1csc(NC(=O)CN2CCCCCC2)n1`, the activity change, negative = inhibition is 1.38% [at 10.4 µM].

Consider `COCCN(C(=S)Nc1ccccc1OC)C1CCN(C(C)C)CC1`, for which the “activity change, negative = inhibition” value was 9.74%.

Consider `Cc1nc2ccc(NC(=S)N3CCC(C)CC3)cc2nc1C`, for which the “activity change, negative = inhibition” value is -1.02%.

Regarding `O=C(NC(=S)Nc1ncccn1)c1ccccc1Br`, the “activity change, negative = inhibition” value is -26.3% [at 38.3 µM].

Take `C=CCNC(=S)/N=c1/ccccn1Cc1ccccc1`: the activity change, negative = inhibition is 3.99% [at 10.4 µM].

For the compound `CC(=O)NC1CCN(CC(=O)Nc2nccs2)CC1`, the activity change, negative = inhibition was -10.3% [at 10.4 µM].

Regarding `Cc1cnc(NC(=O)c2ccccn2)s1`, the activity change, negative = inhibition is -23.9% [at 10.4 µM].

Regarding `CSc1n[nH]c(=S)n1N`, the “activity change, negative = inhibition” value was 10.6%.

As for `CCN(CC(=O)Nc1ccc(S(=O)(=O)N2CCCC2)cc1)CC(=O)Nc1cccc(OC)c1`, the “activity change, negative = inhibition” value was -24.9%.

Turning to `O=C(CN1C(=O)COc2ccccc21)Nc1ccc(F)cc1`, the “activity change, negative = inhibition” value is -19.4% [at 38.3 µM].

As to `Cc1cc(C)c2c(=O)[nH]c(SCC(=O)Nc3ccc(Br)cc3)nc2n1`, the “activity change, negative = inhibition” value was -5.41%.

Take `CN(C)CCOc1ccc(Cl)cc1C(C)(C)C`: the activity change, negative = inhibition is -6.56% [at 10.4 µM].

Regarding `Clc1cccc(CN2COc3c(cc(Cl)c4cccnc34)C2)c1`, the “activity change, negative = inhibition” value is -13.7%.

For the compound `COc1ccc(CN2CCN(Cc3ccc(OC)c(OC)c3OC)CC2)cc1`, the activity change, negative = inhibition was 6.68% [at 10.4 µM].

Consider `COc1cc(CN2CCN(Cc3ccc(C)cc3)CC2)c([N+](=O)[O-])cc1OC`, for which the “activity change, negative = inhibition” value is -29.9%.

For `COc1ccc(Cl)cc1C(=O)NNC(=O)c1nc2nc(C)cc(C)n2n1`, the “activity change, negative = inhibition” value is -17.9%.

Turning to `O=[N+]([O-])c1cc([N+](=O)[O-])c2cccnc2c1O`, the “activity change, negative = inhibition” value was 25.3%.

Consider `Cn1nnc(NC(=S)NC(=O)c2ccccc2)n1`, for which the “activity change, negative = inhibition” value was -3.64% [at 38.3 µM].

Take `C=C(C)CNC(=S)N/N=C/c1ccccc1OCC(=O)O`: the “activity change, negative = inhibition” value is -11.7%.

Regarding `COc1ccc(C(=O)NC(=S)N2CCCCC2c2cccnc2)cc1OC` (stereo not given), the “activity change, negative = inhibition” value is -19.9%.

For `CNC(=S)N/N=C/c1ccc(N2CCOCC2)s1`, the activity change, negative = inhibition was -8.92% [at 10.4 µM].

On to `O=C(Nc1nnc(-c2ccco2)o1)c1ccc(S(=O)(=O)N2CCOCC2)cc1`, for which the activity change, negative = inhibition was 7.93% [at 10.4 µM].

Turning to `COc1ccc(OC)c(Nc2nc(-c3ccc(O)c(O)c3)cs2)c1`, the activity change, negative = inhibition is -10.8% [at 10.4 µM].

Consider `Cc1cccc(-c2nnc(SCC(=O)O)n2Cc2ccccc2)c1`, for which the activity change, negative = inhibition was 6.79% [at 10.4 µM].

On to `CN1CCN(CCCCOc2ccccc2-c2ccccc2)CC1`, for which the “activity change, negative = inhibition” value was 45.3%.
